# PubChem BioAssay (NCATS)
# Inconclusive results are not listed. Values without a mark were called inactive. Calls follow the shape of the dose curve; as a rule, active = well fitted curve in the direction sought with a large enough effect; inconclusive = small, poorly fitted or top-dose-only effect, or another doubt; inactive = no such curve, though single readings can be large or run the other way.
# Biological target: Calcium and integrin-binding protein 1 (Homo sapiens) (UniProt Q99828)
# Experiment: Validation qHTS for Identification of Calcium Integrin Binding protein 1 (CIB1) Competitor (AID 1508618)
# Conditions: CIB1-GST / FITC-alphaIIb peptide fluorescence polarization; series mostly up to 114 µM; activity change, negative = inhibition: at the top concentration
# Outline: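 In this qHTS validation, the LOPAC set (up to 114 uM) was tested for blocking CIB1 binding to a fluorescein-tagged alphaIIb peptide, with FP detection at 480/540 nm.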
# % is scaled to controls: 0 for no effect and ±100 for the full control effect.
# Sequence of Calcium and integrin-binding protein 1 (Homo sapiens) (Q99828 whole entry, looked up): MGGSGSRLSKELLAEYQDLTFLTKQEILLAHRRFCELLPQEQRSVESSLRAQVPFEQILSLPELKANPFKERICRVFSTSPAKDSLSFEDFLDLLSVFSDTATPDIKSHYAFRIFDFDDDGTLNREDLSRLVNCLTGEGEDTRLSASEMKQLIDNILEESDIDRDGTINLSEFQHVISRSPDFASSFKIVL
row,SMILES,"activity change, negative = inhibition [%]"
1,CSc1ccccc1N1CCN(CCCCCC(=O)NC2CCCc3ccccc32)CC1 (stereo unspecified),5.36
2,O=C1/C(=C/c2ccsc2)CC/C1=C\c1cccs1,9.49
3,CCCCCCCCCCCCCCCCCC(=O)OC(CC(=O)O)C[N+](C)(C)C (stereo unspecified),1.8
4,Cn1cc(C2=C(c3ccc(Cl)cc3Cl)C(=O)NC2=O)c2ccccc21,0.514
5,NCCCS(=O)(=O)O,6.61
6,Nc1nc(Nc2ccccc2)nc2c1ncn2[C@@H]1O[C@H](CO)[C@@H](O)[C@H]1O,5.92
7,NC[C@@H]1O[C@H](C23CC4CC(CC(C4)C2)C3)Cc2c1ccc(O)c2O,7.71
8,Nc1ncnc2c1ncn2[C@@H]1O[C@H](COP(=O)(O)CP(=O)(O)OP(=O)(O)O)[C@@H](O)[C@H]1O,9.76
9,NCCCCCCCCCCN,8.97
10,CNC(=O)[C@H]1O[C@@H](n2cnc3c(NCc4cccc(I)c4)ncnc32)[C@H](O)[C@@H]1O,4.3
11,O=C(Nc1ccccc1)c1cc([N+](=O)[O-])ccc1Cl,-9.01
12,OCC1O[C@H](O)C(Cl)C(O)C1O (stereo partly specified),6.1
13,N#C/C(=C\c1ccc(O)c(O)c1)C(=O)c1ccc(O)c(O)c1,106
14,CN=c1nc(-c2ccccc2)n(-c2ccccc2)s1,10.1
15,NC(=S)c1ccc[n+]([C@@H]2O[C@@H](COP(=O)([O-])OP(=O)(O)OC[C@H]3O[C@@H](n4cnc5c(N)ncnc54)[C@H](OP(=O)(O)O)[C@@H]3O)C(O)C2O)c1 (stereo partly specified),11.9
16,N=c1ccn2c(n1)O[C@H]1[C@H](O)[C@@H](CO)O[C@H]12,3.44
17,CC(C)CC(NP(=O)(O)O[C@@H]1O[C@@H](C)[C@H](O)[C@@H](O)[C@H]1O)C(=O)NC(Cc1c[nH]c2ccccc12)C(=O)O (stereo partly specified),5.27
18,Clc1ccc(N2CCN(Cc3c[nH]c4ncccc34)CC2)cc1,1.24
19,NCC1OC(O[C@H]2[C@H](O)[C@@H](OC3C(O)C(N)CC(N)C3OC3OC(CO)C(O)C(O)C3N)O[C@@H]2CO)C(N)C(O)C1O (stereo partly specified),4.99
20,CCCCC#Cc1nc(NC)c2ncn([C@@H]3O[C@H](CO)[C@@H](O)[C@H]3O)c2n1,5.4
21,S=C(S)OC1CC2CC1C1CCCC21 (stereo unspecified),4.46
